Measurements as given in PubChem BioAssay.
A number with no mark means an inactive call. Active and inactive are the calls of the source. Unless noted, no stated cut-off is given here; in the data, active means inhibition above about 33%; inactive means the rest.

Target: Steroidogenic factor 1 (Homo sapiens) (UniProt Q13285)
Assay: inverse agonism at SF1 nuclear receptor – cell-based, luminescence, high throughput, counter-screen for LRH-1 inverse agonist project (AID 651614; in the data active means inhibition above about 44%;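 further: cells cotransfected with StAR promoter reporter and SF1 expression vector; 0% = vehicle on cells with receptor and 100% = vehicle on cells lacking receptor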)
Settings: cell-based SF1 luciferase reporter, at 3.6 µM, stronger effect = higher value

Sequence of Steroidogenic factor 1 (Homo sapiens) (Q13285 whole entry, looked up): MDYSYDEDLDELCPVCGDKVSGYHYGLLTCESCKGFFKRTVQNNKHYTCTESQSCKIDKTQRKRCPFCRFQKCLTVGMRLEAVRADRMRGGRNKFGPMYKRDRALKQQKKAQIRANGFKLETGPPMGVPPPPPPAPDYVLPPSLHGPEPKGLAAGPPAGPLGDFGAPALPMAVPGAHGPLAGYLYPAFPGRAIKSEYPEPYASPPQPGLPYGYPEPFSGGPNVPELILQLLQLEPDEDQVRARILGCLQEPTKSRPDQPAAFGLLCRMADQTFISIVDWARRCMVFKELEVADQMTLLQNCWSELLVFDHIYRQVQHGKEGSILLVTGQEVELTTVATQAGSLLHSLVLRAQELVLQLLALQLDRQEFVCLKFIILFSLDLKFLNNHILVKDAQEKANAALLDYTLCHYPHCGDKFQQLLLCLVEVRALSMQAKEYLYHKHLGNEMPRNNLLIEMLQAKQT

| SMILES | inhibition |
| --- | --- |
| CCCn1c2c(c(=N)c3c1CCC3)CCCC2 | 55% (active) |
| CCOc1ccc(CCNC(=O)COC(=O)COc2ccc(Br)cc2)cc1OCC | 56.3% (active) |
| CC1(C)Cc2c(sc3nc(SCC(=O)NCc4ccco4)n(-c4ccccc4)c(=O)c23)CS1 | 40.7% |
| N#Cc1c2ccc([N+](=O)[O-])cc2[n+]([O-])n1-c1ccccc1 | 75.4% (active) |
| Cc1ccc(NC(=O)COC(=O)C(NS(=O)(=O)c2ccc(Cl)cc2)C(C)O)cc1C (stereo not given) | 43.2% (active) |
| COc1ccc(NC(=O)CSc2nnc(Cc3ccccc3)c(=O)n2N)c(OC)c1 | 54.2% (active) |
| C=CC(=O)Nc1ccc(Br)cc1 | 51.4% (active) |
| Cc1cc([N+](=O)[O-])ccc1NCc1ccc2ccccc2c1 | 38.8% |
| O=C(Cc1ccc(Cl)cc1Cl)Nc1ccncc1Cl | 70% (active) |
| CCOc1ccc(NC(=O)Cn2cc(C(C)=O)c3ccccc32)cc1 | 73.8% (active) |
| Cc1onc(-c2ccccc2Cl)c1-c1nc(-c2ccncc2)no1 | 52.9% (active) |
| O=C(Nc1cc(C(F)(F)F)ccc1-n1cncn1)c1ccc([N+](=O)[O-])o1 | 49.1% (active) |
| CC[C@H](CO)Nc1nc(Nc2cccc(Cl)c2)c2ncn(C(C)C)c2n1 | 38.4% |
| CN1C(=O)NC(c2ccccc2[N+](=O)[O-])C2=C1CC(C)(C)CC2=O (stereo not given) | -6.97% |
| CSCc1c(C(=O)Nc2ccccc2N2CCOCC2)oc2ccccc12 | 62.5% (active) |
| COc1ccc(-c2c(-c3ccccc3)c(C(=O)C(=O)NCCCN(C)C)n3ccc4cc(OC)c(OC)cc4c23)cc1OC | 32.1% |
| COC(=O)c1ccc(NC(=O)CN2CCN(c3ccc(Cl)cc3)CC2)cc1 | 45.8% (active) |
| COc1ccc(NC(=O)COC(=O)CNC(=O)c2cc(OC)c(OC)c(OC)c2)cc1 | 50.5% (active) |
| CCOc1ccc(Br)cc1/C(C)=N\NC1=NCCN1 | 36.7% |
| CCc1cc(=O)oc2cc3occ(-c4ccc(OC)c(F)c4)c3cc12 | 60.6% (active) |

| SMILES | inhibition |
| --- | --- |
| O=C(CSc1nnc(Cc2cccs2)n1-c1ccccc1)Nc1ccc2c(c1)OCCO2 | 31.1% |
| CC(=O)Nc1sc2c(c1-c1nc3ccccc3s1)CN(C(C)C)CC2 | 61.1% (active) |
| O=C(CN1C(=O)NC2(CCCCC2)C1=O)NCCc1c[nH]c2ccccc12 | 56.5% (active) |
| Cc1sc(NC(=S)NC(=O)CCc2ccccc2)c(C(N)=O)c1C | 38.1% |
| O=C(c1ccc([N+](=O)[O-])s1)N1CCN(c2ncccn2)CC1 | 41.5% |
| Cc1ccc(NC(=O)c2ccc([N+](=O)[O-])o2)cc1S(=O)(=O)N1CCOCC1 | 58.8% (active) |
| Cc1cc(C)c(C(N)=O)c(Nc2cccc3ccccc23)n1 | 22.7% |
| COc1ccc(NC(=O)c2cc(-c3cc(F)ccc3OC)n[nH]2)cc1OC | 49.4% (active) |
| CCC1CCCCN1C(=O)c1ccc([N+](=O)[O-])o1 (stereo not given) | 46.7% (active) |
| CC(=NNC(=S)N1CCN(c2ccccn2)CC1)c1nccs1 | 79.4% (active) |
| Cn1c(=O)n(C)c2cc(NC(=O)CSc3nnc(-c4ccccc4O)n3-c3ccccc3)ccc21 | 54.8% (active) |
| CCOC(=O)c1cc(-c2ccncc2)nc2c1c(C)nn2-c1ccccn1 | 48% (active) |
| C/C(CC1CC(C)(C)OC1=O)=N/Nc1nc(-c2ccccc2)cs1 (stereo not given) | 54.3% (active) |
| COC(=O)c1c(NC(=O)c2ccc([N+](=O)[O-])o2)sc2c1CCN(C(C)C)C2 | 44.1% (active) |
| Cc1onc(NC(=O)c2ccc([N+](=O)[O-])o2)c1Br | 58.4% (active) |
| CC1(C)Cc2ccccc2-c2nnnn21 | 2.39% |
| CC(=O)c1ccc(NC(=O)CN2C(=O)NC3(CCc4ccccc43)C2=O)cc1 (stereo not given) | 49.3% (active) |
| COc1ccc(C[C@@H]2OC3(C=CC(=O)C=C3)O[C@H]2Cc2ccc(OC)cc2)cc1 | 66% (active) |
| N#CC1=C(N2CCOCC2)/C(=C\c2ccccc2)CC1 | 46.6% (active) |
| COc1cc(C(=O)NN=Cc2ccc(N(C)C)cc2)cc(OC)c1OC | 51.1% (active) |

Test system: not listed separately
Assay: compounds suppressing VP16-driven luciferase signal – cell-based, luminescence, high throughput, counter-screen for LRH-1 inverse agonist project (AID 651615)
Settings: Gal4-VP16 luciferase reporter cells, at 3.6 µM, stronger effect = higher value

| SMILES | inhibition |
| --- | --- |
| CCCn1c2c(c(=N)c3c1CCC3)CCCC2 | 44.9% (active) |
| CCOc1ccc(CCNC(=O)COC(=O)COc2ccc(Br)cc2)cc1OCC | 4.38% |
| CC1(C)Cc2c(sc3nc(SCC(=O)NCc4ccco4)n(-c4ccccc4)c(=O)c23)CS1 | 4.77% |
| N#Cc1c2ccc([N+](=O)[O-])cc2[n+]([O-])n1-c1ccccc1 | -21.2% |
| Cc1ccc(NC(=O)COC(=O)C(NS(=O)(=O)c2ccc(Cl)cc2)C(C)O)cc1C (stereo not given) | -7.53% |
| COc1ccc(NC(=O)CSc2nnc(Cc3ccccc3)c(=O)n2N)c(OC)c1 | 5.51% |
| C=CC(=O)Nc1ccc(Br)cc1 | -1.85% |
| Cc1cc([N+](=O)[O-])ccc1NCc1ccc2ccccc2c1 | 2.64% |
| O=C(Cc1ccc(Cl)cc1Cl)Nc1ccncc1Cl | 47.1% (active) |
| CCOc1ccc(NC(=O)Cn2cc(C(C)=O)c3ccccc32)cc1 | 41.9% (active) |
| Cc1onc(-c2ccccc2Cl)c1-c1nc(-c2ccncc2)no1 | 18.2% |
| O=C(Nc1cc(C(F)(F)F)ccc1-n1cncn1)c1ccc([N+](=O)[O-])o1 | -15.7% |
| CC[C@H](CO)Nc1nc(Nc2cccc(Cl)c2)c2ncn(C(C)C)c2n1 | 35.9% (active) |
| CN1C(=O)NC(c2ccccc2[N+](=O)[O-])C2=C1CC(C)(C)CC2=O (stereo not given) | 0.8% |
| CSCc1c(C(=O)Nc2ccccc2N2CCOCC2)oc2ccccc12 | 14.2% |
| COc1ccc(-c2c(-c3ccccc3)c(C(=O)C(=O)NCCCN(C)C)n3ccc4cc(OC)c(OC)cc4c23)cc1OC | 2.99% |
| COC(=O)c1ccc(NC(=O)CN2CCN(c3ccc(Cl)cc3)CC2)cc1 | 2.51% |
| COc1ccc(NC(=O)COC(=O)CNC(=O)c2cc(OC)c(OC)c(OC)c2)cc1 | -7.21% |
| CCOc1ccc(Br)cc1/C(C)=N\NC1=NCCN1 | 33.2% (active) |
| CCc1cc(=O)oc2cc3occ(-c4ccc(OC)c(F)c4)c3cc12 | 23.1% |

| SMILES | inhibition |
| --- | --- |
| O=C(CSc1nnc(Cc2cccs2)n1-c1ccccc1)Nc1ccc2c(c1)OCCO2 | -2.43% |
| CC(=O)Nc1sc2c(c1-c1nc3ccccc3s1)CN(C(C)C)CC2 | 80.7% (active) |
| O=C(CN1C(=O)NC2(CCCCC2)C1=O)NCCc1c[nH]c2ccccc12 | 3.42% |
| Cc1sc(NC(=S)NC(=O)CCc2ccccc2)c(C(N)=O)c1C | 11.8% |
| O=C(c1ccc([N+](=O)[O-])s1)N1CCN(c2ncccn2)CC1 | 4.85% |
| Cc1ccc(NC(=O)c2ccc([N+](=O)[O-])o2)cc1S(=O)(=O)N1CCOCC1 | -4.03% |
| Cc1cc(C)c(C(N)=O)c(Nc2cccc3ccccc23)n1 | -17.9% |
| COc1ccc(NC(=O)c2cc(-c3cc(F)ccc3OC)n[nH]2)cc1OC | 52% (active) |
| CCC1CCCCN1C(=O)c1ccc([N+](=O)[O-])o1 (stereo not given) | 3.65% |
| CC(=NNC(=S)N1CCN(c2ccccn2)CC1)c1nccs1 | 44.3% (active) |
| Cn1c(=O)n(C)c2cc(NC(=O)CSc3nnc(-c4ccccc4O)n3-c3ccccc3)ccc21 | -42.1% |
| CCOC(=O)c1cc(-c2ccncc2)nc2c1c(C)nn2-c1ccccn1 | 13.1% |
| C/C(CC1CC(C)(C)OC1=O)=N/Nc1nc(-c2ccccc2)cs1 (stereo not given) | -29.5% |
| COC(=O)c1c(NC(=O)c2ccc([N+](=O)[O-])o2)sc2c1CCN(C(C)C)C2 | 0.53% |
| Cc1onc(NC(=O)c2ccc([N+](=O)[O-])o2)c1Br | -9.49% |
| CC1(C)Cc2ccccc2-c2nnnn21 | -5.72% |
| CC(=O)c1ccc(NC(=O)CN2C(=O)NC3(CCc4ccccc43)C2=O)cc1 (stereo not given) | -0.14% |
| COc1ccc(C[C@@H]2OC3(C=CC(=O)C=C3)O[C@H]2Cc2ccc(OC)cc2)cc1 | 70.6% (active) |
| N#CC1=C(N2CCOCC2)/C(=C\c2ccccc2)CC1 | 8.41% |
| COc1cc(C(=O)NN=Cc2ccc(N(C)C)cc2)cc(OC)c1OC | 22.3% |
